# Laboratory results published in the supplement of paper PMC6555819.
# Key:
# Assay in all cases: PBM binding z-score (relative to random genomic background probes); higher = stronger binding; sequences stand for … in GC…GCGATTGACAGCGTAGAATGAAGG
# [1] = tested on: RARb homodimer (NR concentration 270 nM)
# In short: (§1)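 Probes were double-stranded and carried 34-nt variable regions with direct-repeat seeds, single-nucleotide variants, half-site ablations and random human genomic background sequences, printed on custom Agilent 4×180K protein-binding microarrays. Arrays were incubated 1 h with ligand-free nuclear receptor dimers in PBS pH 7.4, 2% milk, 0.02% Triton X-100, 1 mM DTT, 0.2 mg/mL BSA and 0.4 mg/ml salmon testes DNA. Antibodies against each partner (one per run) detected binding, and scanned fluorescence was regression-normalized. Binding z-scores use the random background probes as reference.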
# [2] = tested on: RARg:RXRa (NR concentration 270 nM, RXRa partner concentration 90 nM)
# In short: as §1
# [3] = tested on: RARg homodimer (NR concentration 270 nM)
# In short: as §1
# [4] = tested on: RXRa DBDmut IVT, anti-RXR (DBD mutation: RXRa K156A/R161A, NR concentration 90 nM)
# In short: as §1
# [5] = tested on: RXRa homodimer (NR concentration 180 nM)
# In short: as §1
# [6] = tested on: THRa:RXRa (NR concentration 90 nM, RXRa partner concentration 90 nM)
# In short: as §1
# [7] = tested on: THRa homodimer (NR concentration 90 nM)
# In short: as §1
# [8] = tested on: VDR homodimer (NR concentration 270 nM)
# In short: as §1
Sequence,PBM binding z-score [1],PBM binding z-score [2],PBM binding z-score [3],PBM binding z-score [4],PBM binding z-score [5],PBM binding z-score [6],PBM binding z-score [7],PBM binding z-score [8]
GCTGCTAGGTCAACTGCTGGTCAGCTAAAGCTCG,3.54,5.38,5.45,1.4,2.79,2.92,0.954,-0.195
GCATATAGGTAATACAAGGAGAAAGTCCGATTGT,-0.449,0.152,0.156,0.562,-0.0159,1.9,-0.606,-0.234
TCATATAGGTAATACAGGGGAAAGTCGGCATCTA,0.303,0.419,0.551,1.97,0.857,0.893,0.385,-0.00129
TCATATATGTAAAAGGTGAAAGTCGGTGTGGTAA,1.67,1.18,0.788,1.48,1.79,1.36,0.104,0.0436
ATCGAAAGGTCGAGGTCAGTATAGAGAAAGGGAA,4.73,5.69,6.16,2.01,5.46,3.84,1.93,2.73
TAGCTTAGGTCATGGGCCAGTATACCACGCGAAC,3.13,4.31,4.67,0.975,3.74,3.68,2.42,0.172
CAAACTAGCTCACGAAAGGTCAAAGTCGAATGAC,4.81,5.46,5.04,1.31,6.26,3.62,0.952,2.53
CCGAGTAGGTTATAGGGCATTCAGGCAACGGTGA,1.33,0.821,0.848,0.485,1.19,0.932,0.256,0.435
CATACTGGGCCAAGGTCATTGATCAGTCAAAGCA,3.56,3.85,3.29,1.62,3.31,3.49,2.63,3.71
TGTAGCAGGCCAGAGGGTCACTCAAGAGGTACGG,2.85,2.8,2.7,-1.32,2.64,1.59,-0.464,0.427
GCTCGGAGGAAAAGGTCAGAGCTTTGTCCGTAGA,4,4.34,4.89,-0.162,4.74,2.22,-0.291,-0.277
CTTACTGGGCCATTCAGAGGTCATTGATCATATG,4.12,4.5,3.62,1.88,4.04,3.24,1.61,3.73
CGTCAAAGTTCAACCAAGGTAACGTAAAGCACGC,4.13,5.85,6.21,4.5,4.98,5.14,1.18,4.3
CGTCCCAGGTCAATGCTAGGTCAGTGAAAGCATT,4.23,6.41,5.01,1.99,3.1,4.25,2.99,1.74
TAGCCTAGGTCATGCGGGCCACTATAGTGTCGGC,2.97,4.13,4.41,0.662,3.23,3.15,0.932,1.08
AGAACGAGGGCCATGAGTTGATAGCACGGGTGGC,0.111,0.395,0.308,-0.019,0.448,-0.138,-0.79,0.371
CCTGCTAGGTCTTGGTCAGCTAATCTACAGTATG,0.408,-0.194,-0.144,0.336,-0.394,-0.178,-0.108,-0.656
CGTCCAAGGTCAAGGTCATTGAAAGAGACTCGAA,5.3,7.02,7.64,3.89,7.4,4.39,3.82,5.11
GCTTATGGGTCAAAGGTTATAGCATGAATAGAAT,3.09,6.53,4.48,2.11,9.21,3.41,-0.168,1.13

Sequence,PBM binding z-score [1],PBM binding z-score [2],PBM binding z-score [3],PBM binding z-score [4],PBM binding z-score [5],PBM binding z-score [6],PBM binding z-score [7],PBM binding z-score [8]
CCTAGTGGGCCATTCAGAGGTCATTGATCATATG,3.74,4.53,3.07,0.957,3.76,3.08,1.34,3.53
CGTCCAAGGTCAAAGTCAGTGAAAGAGACTCGAA,3.32,5.86,6.34,3.91,5.95,3.5,1.72,2.46
TTACCAAGGTGGAGGTCGTTGATCCCTCTGTAGA,1.15,0.155,-0.0331,0.0989,1.41,1.4,0.145,1.32
TCTTGTAGATTAAGCAGGTTAAGAAAGCCTGAGT,0.394,-0.0145,-0.457,0.673,0.377,0.509,-0.386,0.113
GCTCGGAGGACAATGTCAGAGCTTTGTCCGTAGA,0.0448,-0.133,0.0822,0.18,-0.593,0.348,-0.612,-0.447
ATCTCTAGGTAACCAAGTTCAGAGAATGCCGAAC,1.48,0.849,1.13,0.821,0.723,1.46,0.471,2.7
GCTGCTAGGTCTACTGATGGTCAGCTAAAGCTCG,-0.175,-0.238,-0.555,0.147,-0.738,-0.635,-0.572,-0.893
CCTAGTTGTTCAAGGTCACACACGCTATAGGTAC,4.25,4.69,4.87,2.65,4.92,4.3,4.9,4.98
CAAACTAGGTCACCGCAAGGTCAAAGTCCGCATG,5.35,8.07,7.32,2.61,6.15,4.68,4.38,4.3
CCTGCTAGGTCATTGGTCAGCTAAAGCAGCTCGC,3.25,3.88,4.43,3.02,2.61,2.79,1.24,1.27
AGAACGAGGGCACGCTGAGTTGATAGAAGAGTAG,1.17,1.97,2.31,1.83,1.29,1.91,-0.0196,1.72
CCAGACAGGTGAGAAGGTAACCCAGCCTCGATTA,0.888,0.695,0.557,-0.131,0.558,0.444,0.455,-0.253
CCTTACGGGTCGAGGTTATAGCACGGGTGGTACG,1.42,1.78,1.16,-0.662,2.5,1.84,0.377,0.977
TCGAGTAGGTTTCCAATGGGGCATTCAGCTTTCT,-0.0582,-0.76,-0.806,0.449,-0.581,-0.683,-0.262,-0.443
GGAACGAGGGCAAAGTTGATATCATCTGTCGACG,1.26,2.14,1.97,2.81,1.96,1.32,0.0109,1.29
GCAGGCAGGTGAAACGCAGGTAACTCAGGGTGGC,-0.0937,0.946,0.484,-0.721,0.329,1.58,-0.371,-0.723
TCTTGTAGATCAAGCACGTTAAGAAAGCCTGAGT,-0.605,-0.0676,-0.183,0.721,0.234,-0.341,-0.599,-0.125
GCTCGGAGGACAAGGACAGAGCTTTGTCCGTAGA,0.139,-0.0807,0.418,-0.45,-0.592,1.31,0.61,-0.639
AGAATGAGGTTAAGACCAGGGAAACAGAATACAT,1.01,1.97,1.33,0.973,2.47,2.48,0.691,0.514

Sequence,PBM binding z-score [1],PBM binding z-score [2],PBM binding z-score [3],PBM binding z-score [4],PBM binding z-score [5],PBM binding z-score [6],PBM binding z-score [7],PBM binding z-score [8]
GCTTGTAGATAAAGGTTAAGAAAGACTAAGCTAA,0.948,1.29,1,-0.0132,1.86,1,-0.76,-0.0184
CGAACGAGGGCATGCGTTGATAGCAAATGCCGAT,0.766,1.03,1.55,2.39,0.91,0.988,-0.0968,1.21
ATTCAAAGTTCACTAGGTAACGTAAGATTCAGCT,3.66,4.48,5.35,4.38,3.58,2.03,0.474,4.11
TCTTGTAGTTCAAGCAGGTTAAGAAAGCCTGAGT,1.48,1.44,1.65,2.37,1.47,1.63,-0.0988,2.02
CCGACTGGGGCAAGGATACCATAACGCACAGCCA,0.07,0.225,0.802,-0.717,0.232,-0.00683,0.154,-0.376
AATATTAGTTGAGACGAGGGCAACCGATAGGTTG,1.28,0.902,0.922,0.47,0.883,2.64,0.504,1.73
ACATGTAGGTTAGCTGGGGTCATTCAGACTAGGC,3.72,4.24,2.97,2.34,5.59,5.12,3.49,5.66
CGTCCAAGGTCAAAGGTCAGTGACGAGATGACGG,5.47,8.79,8.22,3.93,10.5,4.85,2.69,3.54
CCTTACGGGTCACGAGGTTAGAGCACGACGAGCG,3.63,6.04,5.46,2.04,6.47,3.45,0.765,1.84
GCTGCTAGGTCAGGTTGGTCAGCTAGCGGGTACG,2.7,2.69,3.44,0.414,0.963,1.71,0.421,-0.146
ACTATTAGTTGTGACGAGGGCAACCGATAGGTTG,1.21,0.579,0.719,0.601,0.491,1.32,0.209,0.862
TCTGATAGGTCAGTTGGTCAGCTAACGAGCTGCC,2.94,3.32,4,1.1,2.15,0.722,-0.367,-0.342
ATCTCTAGGTGACAAGTTCAGTGAAAGAGAGGAC,2.34,2.03,1.82,0.449,1.09,1.71,0.652,2.05
ATCGAAAGGGCGACGAGGTGAGTATACACCGTTT,1,1.16,1.28,-0.425,0.969,1.99,0.542,0.597
ATACCAAGGTGATCGTGAGGTCGTAGATACTAAC,1.56,2.26,1.03,-0.0325,1.76,3.54,2.52,1.86
TGTCAAAGTTCAAAGATAACGTAAGTATCCACAC,3.35,5.44,6.18,4.22,4.6,1.86,-0.41,3.32
CGTCCATGGTCATAGGAGGTCAGTGAAGACAGAT,3.47,2.87,2.8,0.0145,2.18,3.83,0.621,1.16
CCAAACAGGTGAAAGGTAACTCAGTCTGGTACGC,0.802,1.11,0.696,0.223,1.99,0.954,0.0389,0.206
CCTAGTTGGTCGAGGTCACACACGCTATAGGTAC,3.98,4.6,4.42,2.64,5.16,4.16,4.15,4.51
